Shown are actives, neighbours in structure and some others; about 21% of the full set was active somewhere.
Cycloheximide cs: Cycloheximide Counterscreen for Small Molecule Inhibitors of Shiga Toxin; cell reporter, cycloheximide protein synthesis inhibition counterscreen; actives 12% (n = 300,000); max response, %; in the data active = max response mostly above about 13%, no sharp cut-off; inactive = mostly below about 14%; note: read at 38.3 µM for the half of the compounds with a filed dose; 0% is about no effect
Shiga toxin inh: A qHTS for Small Molecule Inhibitors of Shiga Toxin; inhibition, % at 38.7 µM; actives 9.2% (n = 290,000); AID 2315, 2010; Vero cells, Shiga toxin protein synthesis inhibition reporter; in the data active = inhibition mostly above about 28%, no sharp cut-off; inactive = mostly below about 43%; note: 0% is about no effect
Pf growth 96h: Primary qHTS for delayed death inhibitors of the malarial parasite plastid, 96 hour incubation; P. falciparum luciferase reporter growth, 96 h; Potency, µM (top dose mostly 28.7 µM), inactives show top-dose activity change, negative = inhibition, most hits filed as inhibitors; actives 6.9% (n = 320,000); AID 504834, 2011; note: potency is the fitted concentration of half-maximal effect; % is set by controls: 0 for no effect and ±100 for the full control effect
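P. falciparum expressing integrated firefly luciferase grown in erythrocytes (2% hematocrit, 0.05% parasitemia final) with compounds for 96 hours at 37 C, 5% CO2. Growth inhibition read as loss of luminescence after adding luciferase detection reagent.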
NS1 inh: qHTS Assay for Inhibitors of Influenza NS1 Protein Function; Potency, µM (series often up to 46.1 µM), for inactives: at the highest dose activity, positive = more growth; actives 0.4% (n = 270,000); calls by dose curve; note: potency is the fitted concentration of half-maximal effect; actives are rising curves; nearly all actives have a fitted effect of over 50% in size
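OD600 was taken as the measure of yeast growth restored by compound in an NS1-expressing S. cerevisiae strain. Cells had been washed out of glucose medium and diluted 1:100 into galactose -URA medium, pH 6.0.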
Sm TGR inh: qHTS Assay for the Inhibitors of Schistosoma Mansoni Peroxiredoxins; Potency, µM (top dose mostly 114 µM), for the others: at the top dose activity change, negative = inhibition, hits mostly inhibitors; Schistosoma mansoni thioredoxin glutathione reductase (TGR), Q962Y6; actives 3% (n = 360,000); AID 485364, 2010; purified TGR, DTNB reduction, TNB absorbance 405 nm; note: potency is the fitted concentration of half-maximal effect; % is set by controls: 0 for no effect and ±100 for the full control effect; nearly all actives have a fitted effect of over 60% in size
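TGR 20 nM + NADPH 100 uM (dispensed conc.), cpd preinc 15 min RT; start with NADPH (500 uM addition) then DTNB (15 mM addition). Kinetic TNB absorbance, 405 nm filter. Four-parameter Hill fit across titration.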
Pf growth 48h: Primary qHTS for delayed death inhibitors of the malarial parasite plastid, 48 hour incubation. P. falciparum luciferase growth in erythrocytes, 48 h. Potency, µM (titrated, usually from 28.7 µM), for inactives: at the top dose activity change, negative = inhibition, actives largely listed as inhibitors. actives 5.9% (n = 310,000). AID 504832, 2011; note: potency is the fitted concentration of half-maximal effect; % is set by controls: 0 for no effect and ±100 for the full control effect
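Growth was read as firefly luciferase luminescence after a 48 h, 37 C, 5% CO2 exposure of compounds to reporter-bearing P. falciparum cultures (0.1% parasitemia, 2% hematocrit final) in Albumax-supplemented RPMI 1640.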
* = called active by the depositor; i = inactive; u = inconclusive; x = no result given; [ ] = another dose, or the depositor's remark. Unless noted, calls come from the whole dose curve; as a rule, active = well fitted curve in the direction sought with a large enough effect; inconclusive = small, poorly fitted or top-dose-only effect, or another doubt; inactive = no such curve, though single readings can be large; an effect the other way counts as inactive or inconclusive.

SMILES | Cycloheximide cs | Shiga toxin inh | Pf growth 96h | NS1 inh | Sm TGR inh | Pf growth 48h
Cc1ccc(S(=O)(=O)N2CCC(=O)N(C(COCc3ccc(C(F)(F)F)cc3)C(C)C)CC2)cc1 (stereo not drawn) | -3 | -7 | 10µM* | 6% | -6% | u
Cc1ccc2[nH]c(C(=O)N3CCN(c4cccc(Cl)c4)CC3)cc2c1 | 5 | x | -24% | 8% | -1% | -27%
O=C(CSc1nncs1)NC(=O)Nc1ccc2c(c1)OCCO2 | 45* | 59* | 166% | 6% | -16% | 107%
CCCCNc1nnc(SCC(=O)N2CCN(S(=O)(=O)c3ccc4ccccc4c3)CC2)s1 | 12 | -7 | 5.2µM* | -1% | -14% | x
COCCNC(=O)Cn1nc(-c2ccccc2F)ccc1=O | -4 | -7 | 3.7µM* | 12% | -19% | 16%
O=c1[nH]c(C2CCN(S(=O)(=O)c3ccc(S(=O)(=O)NC4CC4)cc3)CC2)nc2c1nnn2Cc1cccc(F)c1 | -3 | 62 | u | 28% | 17% | 9.3µM*
COc1ccc(CNC(=O)CN(c2ccc(C)cc2)S(=O)(=O)c2c(C)nn(C)c2C)cc1 | -3 | -10 | u | -16% | 1% | u
CCS(=O)(=O)c1ccc2oc(=O)c(/C=C(\O)c3ccc(Cl)cc3)nc2c1 | 3 | 3 | 4% | x | -28% | 20%
CCN(Cc1cnn(C)c1)C(=O)c1cc(COc2ccc3c(c2)CCCC3)on1 | 1 | -15 | -20% | 8% | -13% | 3%
Nc1nc(C(F)(F)F)cc(=O)n1N | -4 | 16 | -3% | 8% | 7% | 0%
COc1cccc(-n2nc(C(=O)NCC3CCCO3)c3ccccc3c2=O)c1 (stereo not drawn) | 1 | -2 | 3.7µM* | -5% | -4% | -16%
Cc1ccc(Cn2c(=O)c3c(nc4n3CCN4c3cc(C)cc(C)c3)n(C)c2=O)cc1 | x | x | x | x | 3% | x
COc1cccc(C(=O)OCCN(C)C(C)(C)C)c1 | -6 | -4 | 8.3µM* | 3% | -5% | x
O=C1/C(=C/c2ccccc2)[C@@H](NC2CCCCC2)c2ccccc21 | x | x | x | -45% | x | x
COc1cc(CN2CCCC(N3CCc4ccccc4C3)C2)c(Cl)cc1O (stereo not drawn) | 16 | -9 | 2.9µM* | -4% | u | u
CCC(=NC1CC1)c1c(O)n(C2CCCCC2)c(=O)[nH]c1=O | 10 | 13 | u | -18% | -26% | u
CCN(CC)c1ccc(/C=N/NC(=O)c2ccccn2)cc1 | 26* | 44* | 6% | -7% | 6% | 221%
Cc1ccc(N2CCN(c3ccc(NCc4nc5ccccc5n4C)cc3)CC2)cc1 | 1 | 25 | 5.2µM* | -1% | -26% | 13µM*
Brc1cccc(-c2cnn3c(-c4ccccc4)cc(-c4ccccc4)nc23)c1 | x | x | x | x | -3% | x
COc1ccccc1NC(=S)NCc1ccco1 | 8 | 23 | x | 5% | 35µM* | 13%
COC(=O)c1cc(S(=O)(=O)N2CCN(Cc3ccccc3)CC2)c[nH]1 | 9 | -7 | 24% | -13% | 9% | -8%
CC(NCC1COc2ccccc2O1)C1COc2ccccc2O1 (stereo not drawn) | 6 | -4 | 33% | 0% | -20% | 32%
C=C(C)CSc1nnc([C@H](CCSC)NC(=O)OC(C)(C)C)o1 | 6 | 24 | 10µM* | -7% | -13%[11.4 µM] | x
Cc1cc(O)c(C(=O)Cc2csc(C)n2)c(O)c1 | 39* | 83* | u | -9% | -14% | u
O=C(CSc1nnc2ccccn12)NNC(=O)c1ccc(Cl)cc1 | -3 | -4 | 8% | 3% | 7% | -14%
SMILES | Cycloheximide cs | Shiga toxin inh | Pf growth 96h | NS1 inh | Sm TGR inh | Pf growth 48h
CCN(CC)S(=O)(=O)c1ccc2c(c1)c(=O)c(C(=O)N(C)Cc1ccccc1)cn2C | x | x | x | x | 0% | x
Cc1ccc2c(C)c(C(=O)N(C)C(C)c3ccncn3)oc2c1C (stereo not drawn) | 13* | 54* | 7% | -9% | -21% | 0%
CCc1ccc(N(CC(=O)Nc2ccc(NC(C)=O)cc2)S(=O)(=O)c2ccccc2)cc1 | 5 | 1 | u | u | 3% | 13µM*
Cc1cc(C)c(C(=O)N(C)C2CCCN(Cc3ccccc3F)C2)o1 (stereo not drawn) | -2 | -2 | -27% | 3% | 6% | u
COc1cccc(C(=O)Oc2ccc3ccc(=O)oc3c2)c1 | -2 | -4 | 12% | 0% | -6% | x
O=C(Nc1ccon1)Nc1ccc(F)cc1F | 10 | 52 | 84% | -3% | 1% | 1%
O=C(NCCc1cccnc1)C1CCC(=O)N(Cc2cccc(C(F)(F)F)c2)C1 (stereo not drawn) | -3 | 6 | 34% | 19% | 5% | 5%
O=C(N/N=C\c1c[nH]c2ccccc12)c1ccc(O)cc1 | 39* | 63* | 6% | 1% | 2% | 35%
COc1cccc(NC(=O)CN(C)C(=O)CCCNC(=O)c2ccc(Cl)cc2)c1 | x | x | 6% | x | -2% | 22%
CCC(=O)c1ccc(OCC(=O)OCC(=O)c2cc(C)n(CC3CCCO3)c2C)cc1 (stereo not drawn) | x | x | 4% | x | 2% | 6%
O=C(CC1CC2CCC1C2)OCC(=O)c1c[nH]c2ccccc12 (stereo not drawn) | 53* | 148* | 5.2µM* | -138% | 15% | u
COc1cc2nc(SCC(=O)Nc3ccccc3C)n3nc(CCn4c(C)nc5ccccc54)nc3c2cc1OC | x | x | x | x | -14% | x
CCn1ccc2cc(S(=O)(=O)N3CCC(C(=O)NCCc4ccc(C)cc4)CC3)ccc21 | x | x | x | x | 3% | x
COc1ccc(C2NC(=O)CS2)cc1OC (stereo not drawn) | -4 | -17 | -21% | -5% | 4% | 7%
COc1cc(/C=C/c2ccc3cccc(O)c3n2)cc(Br)c1OC | 78* | 164* | u | 13% | -9% | u
CC1(C)CC(=O)C(CC2C(=O)CC(C)(C)CC2=O)C(=O)C1 | -2 | -1 | u | 4% | 2µM* | 1%
COc1ccc(NC2=C(c3ccc(OC)cc3)C(=O)c3ccccc32)cc1 | -2 | -4 | u | 24% | 5% | 0.66µM*
Cc1ccc(COC(=O)Cc2coc3cc(O)ccc23)cc1 | 13 | 12 | 4% | -38% | 1% | 14%
COc1ccc(-c2cc(C)nc3c(-c4ccc(OC)c(OC)c4)c(C)nn23)cc1 | x | x | x | x | 3% | x
COC(=O)c1ccc(Nc2nc(-c3ccncc3)nc3ccccc23)cc1 | -4 | -4 | -1% | 2% | -1% | 6%
CCOC(=O)Cn1c2ccccc2c2nc3ccccc3nc21 | 12* | 28 | 60% | 0% | 3% | 28%

Screening data: PubChem BioAssay, National Center for Advancing Translational Sciences (NCATS)
